Drawing on PubChem BioAssay (NCI), this text covers growth inhibition for 20 compounds.

Assay [1] in a line: NCI Yeast Anticancer Drug Screen. Data for the rad50 strain (AID 155).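 Further: 0% = growth of vehicle-only cultures of the same strain.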 To be noted: S. cerevisiae rad50 strain growth inhibition; at 50.0 µM; stronger effect = higher value. The essentials:
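Compounds were tested on a yeast strain with an engineered DNA damage repair alteration; the reported value is growth inhibition normalised to vehicle treatment.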

Assay [2] in a line: NCI Yeast Anticancer Drug Screen. Data for the mec2-1 strain (AID 157). The settings on record: S. cerevisiae mec2-1 strain, at 50.0 µM, stronger effect = higher value. The essentials: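 Strain: mec2-1 (DNA repair/cell cycle alteration). Compound exposure, then growth measured; inhibition expressed relative to vehicle.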
The nature of assay [3]: NCI Yeast Anticancer Drug Screen. Data for the sgs1 mgt1 strain (AID 161).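 Further: 0% = growth of cultures given vehicle only.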 The settings on record: S. cerevisiae sgs1 mgt1 strain, at 50.0 µM, stronger effect = higher value. The essentials: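 Read-out: growth inhibition vs vehicle controls. Cells: mutant yeast strain deficient in DNA damage repair.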
A short description of assay [4]: NCI Yeast Anticancer Drug Screen. Data for the cln2 rad14 strain (AID 165).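 Further: 0% = growth equal to vehicle treated cultures.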 To be noted: S. cerevisiae cln2 rad14 strain, at 50.0 µM, stronger effect = higher value. The essentials:
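Compounds are applied to the cln2 rad14 yeast strain, and growth is then compared with that of vehicle-treated cultures to give inhibition.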

Assay [5] can be described thus: NCI Yeast Anticancer Drug Screen. Data for the bub3 strain (AID 167). The settings on record: S. cerevisiae bub3 mutant strain, at 50.0 µM, stronger effect = higher value. In a few lines: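 Growth of a checkpoint-deficient yeast mutant is measured after compound exposure. Values represent inhibition relative to vehicle.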
Assay [6] can be described thus: NCI Yeast Anticancer Drug Screen. Data for the mlh1 rad18 strain (AID 175). The settings on record: S. cerevisiae mlh1 rad18 strain growth inhibition; at 50.0 µM; stronger effect = higher value. The essentials:
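Read-out is yeast growth inhibition, calculated against vehicle-only controls. The compound was applied to a strain engineered with DNA damage repair alterations.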

SMILES strings stand for the structures. About 79,000 compounds went through this panel and 15% of them were active in at least one assay; those are over-represented in the sample as a whole. A number with no mark means an inactive call. The source made the active and inactive calls. No stated cut-off is given here; in the data, active means growth inhibition above about 70%; inactive means the rest.

As for `CC1=C(C#N)C(=N)OC1(C)C1CC(=O)C=CC1=O` (stereo not given), the growth inhibition is -11.5% in assay [1]; 27.4% in assay [2]; 7.9% in assay [3]; 20.5% in assay [4]; 4.55% in assay [5]; 4.6% in assay [6].
On to `CCOC(=O)c1ncn2c1[nH]c(=O)c1ccccc12`, for which the growth inhibition in assay [1] was -6.95%; in assay [2] it was -16.6%; in assay [3], -8.9%; in assay [4], 1.2%; in assay [5] it was -9.5%; in assay [6] it was -10.6%.
As for `N#CC1(c2ccc(Cl)cc2)CCC1`, the growth inhibition in assay [1] is 11.7%; in assay [2], 6.15%; in assay [3] it was 19.8%; in assay [4] it was 19.9%; in assay [5] it was 27.5%; in assay [6], 8.6%.
For `O=C(N/N=C/c1ccc(Cl)c([N+](=O)[O-])c1)C(O)(c1ccccc1)c1ccccc1`, the growth inhibition in assay [1] was 10.2%; in assay [2], -2.7%; in assay [3], 12.4%; in assay [4], -4.45%; in assay [5] it was -1%; in assay [6], -19.1%.
Regarding `CN(C)c1ccc(C(=O)C2N=NCC2c2ccccc2)cc1` (stereo not given), the growth inhibition in assay [1] is 10.3%; in assay [2], -1.3%; in assay [3], 13%; in assay [4], 7.3%; in assay [5] it was 12.8%; in assay [6], 17.2%.
`O=c1cc(-c2ccccc2)[nH]c2ncccc12`: the growth inhibition is -37.5% in assay [1]; -48.6% in assay [2]; -37.1% in assay [3]; -9.4% in assay [4]; -19.8% in assay [5]; -65.8% in assay [6].
Take `Fc1ccc(N2CSC(=S)N(c3ccc(F)cc3F)C2)c(F)c1`: the growth inhibition is 8.95% in assay [1]; -5.7% in assay [2]; 31.5% in assay [3]; 6.8% in assay [4]; 28.9% in assay [5]; 18.8% in assay [6].
`N#CCC(=O)NCCc1ccccn1`: the growth inhibition in assay [1] is -6.75%; in assay [2], -3.7%; in assay [3] it was -13.8%; in assay [4], -44.6%; in assay [5], 10.2%; in assay [6], -9.05%.
`O=C1CCCC/C1=C1/SC(=Nc2ccccc2)C(=Nc2ccccc2)N1c1ccccc1`: the growth inhibition in assay [1] is 21.2%; in assay [2], 16.1%; in assay [3], 16.2%; in assay [4], 31%; in assay [5], 19.1%; in assay [6], 8.6%.
For `CC1=NN(C(=O)c2ccc(Cl)cc2)C(=O)/C1=C/c1ccc(O)cc1`, the growth inhibition in assay [1] is -6.65%; in assay [2], -16.6%; in assay [3] it was -38.6%; in assay [4], -7.55%; in assay [5], -3.55%; in assay [6] it was -19.9%.
Regarding `NC(=O)N/N=C/c1ccc2oc3ccccc3c2c1`, the growth inhibition was 40.2% in assay [1]; 19.1% in assay [2]; 18.4% in assay [3]; 16.5% in assay [4]; 18.4% in assay [5]; 44.5% in assay [6].
For `COC(=O)C(/C(=N\O)C(=O)Nc1cccc(Cl)c1C)c1cnc2ccccc2n1` (stereo not given), the growth inhibition was 14.5% in assay [1]; -11.1% in assay [2]; 8.75% in assay [3]; 23.5% in assay [4]; -0.2% in assay [5]; 12.5% in assay [6].
With `CN1CCCCC1C[CH2][Sn]([c]1ccccc1)([c]1ccccc1)[c]1ccccc1` (stereo not given), the growth inhibition in assay [1] was 99.6% (active); in assay [2], 99.5% (active); in assay [3], 99.7% (active); in assay [4], 99.2% (active); in assay [5] it was 99.2% (active); in assay [6] it was 99.5% (active).
Consider `O=C1N[C@H](Cc2cnc[nH]2)C(=O)N2CCC[C@@H]12`, for which the growth inhibition in assay [1] is 15.2%; in assay [2] it was -3.55%; in assay [3], 8.75%; in assay [4], 16.1%; in assay [5] it was 9.75%; in assay [6], 23.7%.
For the compound `N#CC(C(=O)CCCC(=O)Nc1ccc(Cl)cc1Cl)c1ccccc1` (stereo not given), the growth inhibition was -39% in assay [1]; -13.6% in assay [2]; -6.95% in assay [3]; 13.2% in assay [4]; -16% in assay [5]; -28.1% in assay [6].
For the compound `N#Cc1nc(NC(=O)c2ccccc2)sc1N`, the growth inhibition in assay [1] is -5.7%; in assay [2], -29.9%; in assay [3] it was -27.6%; in assay [4], 11.2%; in assay [5], 4.2%; in assay [6], -10.2%.
For the compound `CNC(=S)c1ccc(Cl)cc1`, the growth inhibition is 12.3% in assay [1]; -20.6% in assay [2]; -15.1% in assay [3]; -29.8% in assay [4]; -2.05% in assay [5]; 11.3% in assay [6].
As to `COc1cc([C@H]2CC(=O)C[C@H](c3cc(OC)c(OC)c(OC)c3)C23C(=O)c2ccccc2C3=O)cc(OC)c1OC`, the growth inhibition in assay [1] is -3%; in assay [2] it was 11.9%; in assay [3], -8.7%; in assay [4], 29.5%; in assay [5], 0.45%; in assay [6], 7%.
As for `Clc1nncc(SCc2ccccc2)c1SCc1ccccc1`, the growth inhibition in assay [1] is 17.2%; in assay [2], 11.6%; in assay [3] it was 8.3%; in assay [4] it was -9%; in assay [5] it was 22.5%; in assay [6], 8.4%.
Consider `CC(=O)Nc1nc2ncc(CN(C(C)=O)c3ccc(C(=O)O)cc3)nc2c(=O)[nH]1`, for which the growth inhibition in assay [1] is -19.3%; in assay [2], -8.6%; in assay [3], -38.1%; in assay [4] it was -8.65%; in assay [5] it was -21.1%; in assay [6], -10.2%.
